This is an account of results in PubChem BioAssay (NCI).

Holding throughout (test): NCI-60 one-dose screen, 48 h (100 = growth as untreated, 0 = no growth, -100 = all killed)
What all share (details): 10 µM unless noted

Assay [1] has as its system HCT-15 colon.
Assay [2] has as its system HT29 colon.
The test system of assay [3] is SNB-75 CNS.
Assay [4] has as its system SNB-19 CNS.
The test system of assay [5] is U251 CNS.
Assay [6] concerns PC-3 prostate.
Assay [7] relates to SK-MEL-5 melanoma.
For assay [8], the system named is UACC-62 melanoma.
Assay [9] has as its system LOX IMVI melanoma.
For assay [10], the system named is SK-MEL-28 melanoma.

Compounds without any hit were thinned out: in the full panel of roughly 83,000, 20% have a hit.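 Compound tested at a single concentration for 48 hours in 96-well plates; a percent growth value below 10 was scored as active.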 Values without a mark were called inactive. The source made the active and inactive calls.

In the case of `CC(=O)Oc1cccc(OC(C)=O)c1OC(C)=O`, the growth in [1] was 101%; in assay [2] it was 110%; in assay [3], 88.4%; in [4], 105%; in [5], 95.6%; in assay [6] it was 89.6%. Besides, the growth in [7] was 93.8%; in assay [8], 96.8%; in assay [9], 95.2%; in assay [10], 104%.
Take `COc1ccc(N=C2NN=C(c3ccc(F)cc3)CS2)cc1OC`: the growth in assay [1] was 96.5%; in [2], 100%; in [3], 123%; in assay [4], 94.3%; in assay [5] it was 87.4%; in assay [6] it was 93.2%. The growth in assay [7] is 86.8%; in assay [8], 86.6%; in assay [9], 85.5%; in [10], 114%.
`Nc1c(C(=O)Nc2cccc(C(F)(F)F)c2)sc2nc3c(cc12)C(O)CCC3` (stereo not given): the growth was 36.7% in assay [1]; 17.7% in [2]; -6.78% (active) in [3]; 86.8% in [4]; 16.8% in [5]; 23.4% in assay [6]. For the same compound, the growth was 25.7% in assay [7], 41.4% in assay [8], 47.8% in [9] and 49% in assay [10].
With `COc1cc(/C=C/C(=O)c2ccccc2O)ccc1OCCCOc1cc2c(cc1OC)C(=O)N1CCC[C@H]1C=N2`, the growth in assay [1] was -3.51% (active); in assay [2], -41.4% (active); in assay [3], -57.7% (active); in assay [4], -1.67% (active); in assay [5], -74.7% (active); in assay [6] it was 10.7%. Besides, the growth in assay [7] is -76.5% (active); in assay [8] it was -82.4% (active); in [9], -60.8% (active); in [10], -64.3% (active).
Consider `C#CCN1C(=O)/C(=c2\sc3n(c2=O)C2C(NN=3)N(CC)C(=O)N2CC)c2ccccc21` (stereo not given), for which the growth was 16% in assay [1]; 7.7% (active) in assay [2]; -25.2% (active) in assay [3]; 28% in [4]; 11.2% in assay [5]; 22.7% in assay [6]. Besides, the growth in assay [7] was 12.4%; in assay [8] it was 25.2%; in assay [9] it was 27.1%; in [10] it was 43.4%.
Consider `C=CCn1c(C)nc2ccc(Nc3nc(Nc4ccc(F)cc4)nc4ccccc34)cc21`, for which the growth was 34.5% in [1]; 18.7% in [2]; 54.6% in assay [3]; 96.5% in assay [4]; 59.6% in [5]; 42.1% in assay [6]. Further, the growth in assay [7] is 33.3%; in assay [8] it was 63.2%; in assay [9], 45.3%; in assay [10], 72%.
Take `COc1cc(C(=O)OCCCCCCCCCCC[P+](c2ccccc2)(c2ccccc2)c2ccccc2)ccc1O`: the growth in assay [1] is 0.0119% (active); in assay [2], 1.83% (active); in assay [3], -75.7% (active); in [4], -54.9% (active); in assay [5] it was -89.8% (active); in assay [6] it was -22.3% (active). Moreover, the growth was -98.1% (active) in assay [7], -16% (active) in assay [8], -97.7% (active) in [9] and -66.1% (active) in assay [10].
For `COc1ccc(NC(=O)CSc2nc3ccc(Cl)cc3c(=O)n2-c2ccccc2C(F)(F)F)c(OC)c1OC`, the growth in assay [1] was 97.8%; in [2] it was 97.3%; in [3], -17.3% (active); in [4], 68.1%; in assay [5] it was 58%; in assay [6] it was 75.1%. For the same compound, the growth in assay [7] was 89.7%; in [8], 68.7%; in assay [9], 88%; in assay [10] it was 92.1%.
As to `CCNCc1ccncc1`, the growth is 104% in [1]; 102% in assay [2]; 92.5% in assay [3]; 106% in assay [4]; 94.9% in [5]; 85.2% in assay [6]. Further, the growth is 102% in assay [7], 109% in assay [8], 93.6% in assay [9] and 119% in [10].
`COc1ccc(-c2nc3sccn3c2-c2ccnc(NCCCNS(=O)(=O)c3ccc(F)cc3)n2)cc1`: the growth in assay [1] was 2.92% (active); in assay [2], 20%; in assay [3] it was 40.4%; in assay [4], 42.6%; in assay [5], 26.1%; in [6], 21.1%. Besides, the growth was -59.6% (active) in assay [7], -34.4% (active) in [8], 6.15% (active) in [9] and 11.5% in [10].
For `COc1ccc(Cn2c(SC)nc(=O)n(Cc3ccc(Cl)cc3)c2=O)cc1`, the growth in [1] was 98.5%; in [2], 121%; in assay [3], 80.7%; in [4], 97%; in assay [5], 93.2%; in [6], 90.1%. Besides, the growth in assay [7] was 107%; in assay [8], 87.7%; in [9], 87.5%; in [10], 102%.
Turning to `COc1cc(/C=C2\CCCC3=C2N=C2SC(C)=NN2C3c2cc(OC)c(OC)c(OC)c2)cc(OC)c1OC` (stereo not given), the growth is -20.6% (active) in assay [1]; 13.9% in assay [2]; -7.84% (active) in assay [3]; 32.3% in assay [4]; 20.9% in assay [5]; 57.7% in assay [6]. The growth in assay [7] was 45.2%; in [8] it was -31.2% (active); in [9] it was -67.6% (active); in assay [10], 26.3%.
Regarding `O=P([O-])(O)OP(=O)([O-])O.[NH-][C@H]1CCCC[C@@H]1[NH-].[OH-].[OH-].[Pt+4]`, the growth in assay [1] is 102%; in [2] it was 110%; in assay [3], 86.6%; in assay [4], 107%; in assay [5] it was 91.1%; in assay [6], 99.5%. Further, the growth is 106% in [7], 103% in assay [8], 102% in assay [9] and 118% in assay [10].
With `CN(C)c1ccc(C2CC(c3ccccc3)=NN2/C=C2\SC(=O)NC2=O)cc1` (stereo not given), the growth in assay [1] was 85.9%; in assay [2] it was 108%; in [3], 83.6%; in assay [4], 87.6%; in assay [5], 103%; in assay [6], 91.3%. Also, the growth was 78.8% in assay [7], 90.7% in assay [8], 74.3% in [9] and 91.1% in assay [10].
